Test results published in PubChem BioAssay AID1159580 (chemical genetic matrix, 2015).
Out of some 5,500 compounds screened, about 2,000 (36%) were called active. Inconclusive results (about 18%) are left out. Cut-off read from the data, not from the text of the source: active = normalized growth mostly below about 0.91 (no sharp cut-off); inconclusive = no clear call, values can overlap the other calls; inactive = mostly above about 0.92. The list shows a part of the results.

Experiment: chemical genetic growth profiling, strain panel (AID 1159580);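 note: tested at 20 µM; growth read once vehicle control cultures reached saturation at 30 °C; 1 = growth at the plate median or of vehicle wells; lower values mean less growth of the strain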
Settings: growth OD

Measured: normalized growth

C[C@]12CCC(=O)C=C1C=CC1C2CC[C@@]2(C)C1CC[C@@]2(O)CCC(=O)O (some centres not stated)
inactive: S. cerevisiae deletion strains, locus YJR075W, strain HOC1, hits give low values 0.991 | S. cerevisiae deletion strains, locus YKL009W, strain mrt4, hits give low values 0.962 | S. cerevisiae deletion strains, locus YKL068W, hits give low values 0.995 | S. cerevisiae deletion strains, locus YKL085W, strain MDH1 (second series), hits give low values 0.993 | S. cerevisiae deletion strains, locus YKL085W, strain MDH1, hits give low values 0.993 | S. cerevisiae deletion strains, locus YKL160W, strain elf1, hits give low values 0.996 | S. cerevisiae deletion strains, locus YKL190W, strain CNB1, hits give low values 1.01 | S. cerevisiae deletion strains, locus YKR001C, strain vps1, hits give low values 0.98 | S. cerevisiae deletion strains, locus YKR026C, strain gcn3, hits give low values 1.03 | S. cerevisiae deletion strains, locus YKR091W, strain srl3, hits give low values 1.01 | S. cerevisiae deletion strains, locus YLL001W, strain dnm1, hits give low values 1.01 | S. cerevisiae deletion strains, locus YLL026W, hits give low values 1 | S. cerevisiae deletion strains, locus YLL041C, strain sdh2, hits give low values 1.01 | S. cerevisiae deletion strains, locus YLR027C, strain aat2, hits give low values 1.01 | S. cerevisiae deletion strains, locus YLR039C, strain RIC1, hits give low values 0.986 | S. cerevisiae deletion strains, locus YLR058C, strain SHM2, hits give low values 0.994 | S. cerevisiae deletion strains, locus YLR102C, strain apc9, hits give low values 0.999 | S. cerevisiae deletion strains, locus YLR113W, strain HOG1, hits give low values 1.06 | S. cerevisiae deletion strains, locus YLR221C, strain rsa3, hits give low values 1.01 | S. cerevisiae deletion strains, locus YLR258W, strain gsy2, hits give low values 1.02 | S. cerevisiae deletion strains, locus YLR262C, strain YPT6 (second series), hits give low values 0.93 | S. cerevisiae deletion strains, locus YLR262C, strain YPT6, hits give low values 0.983 | S. cerevisiae deletion strains, locus YLR268W, strain sec22, hits give low values 0.929 | S. cerevisiae deletion strains, locus YLR320W, strain mms22, hits give low values 1.01 | S. cerevisiae deletion strains, locus YLR330W, strain CHS5, hits give low values 1.02 | S. cerevisiae deletion strains, locus YLR342W, strain FKS1 (second series), hits give low values 1.05 | S. cerevisiae deletion strains, locus YLR342W, strain FKS1, hits give low values 0.995 | S. cerevisiae deletion strains, locus YLR357W, strain rsc2, hits give low values 1.01 | S. cerevisiae deletion strains, locus YLR370C, strain arc18, hits give low values 1.02 | S. cerevisiae deletion strains, locus YLR371W, strain rom2, hits give low values 0.985 | S. cerevisiae deletion strains, locus YLR384C, strain iki3, hits give low values 1.02 | S. cerevisiae deletion strains, locus YLR418C, strain cdc73, hits give low values 0.977 | S. cerevisiae deletion strains, locus YML016C, strain PPZ1, hits give low values 0.99 | S. cerevisiae deletion strains, locus YML032C, strain rad52, hits give low values 0.978 | S. cerevisiae deletion strains, locus YML120C, strain ndi1, hits give low values 1.02 | S. cerevisiae deletion strains, locus YML124C, strain tub3, hits give low values 0.996 | S. cerevisiae deletion strains, locus YMR058W, strain fet3, hits give low values 1.02 | S. cerevisiae deletion strains, locus YMR078C, strain ctf18, hits give low values 0.979 | S. cerevisiae deletion strains, locus YMR125W, strain sto1, hits give low values 1.04 | S. cerevisiae deletion strains, locus YMR129W, hits give low values 1.03 | S. cerevisiae deletion strains, locus YMR205C, strain PFK2, hits give low values 1.05 | S. cerevisiae deletion strains, locus YMR223W, strain ubp8, hits give low values 1.01 | S. cerevisiae deletion strains, locus YMR231W, strain pep5, hits give low values 1.02 | S. cerevisiae deletion strains, locus YMR263W, strain SAP30, hits give low values 0.988 | S. cerevisiae deletion strains, locus YMR307W, strain GAS1, hits give low values 1.01 | S. cerevisiae deletion strains, locus YNL067W, strain RPL9B, hits give low values 0.969 | S. cerevisiae deletion strains, locus YNL071W, strain lat1, hits give low values 1.01 | S. cerevisiae deletion strains, locus YNL128W, strain TEP1, hits give low values 0.995 | S. cerevisiae deletion strains, locus YNL153C, strain GIM3, hits give low values 0.977 | S. cerevisiae deletion strains, locus YNL183C, strain NPR1, hits give low values 0.995 | S. cerevisiae deletion strains, locus YNL209W, strain ssb2, hits give low values 1.02 | S. cerevisiae deletion strains, locus YNL233W, strain BNI4, hits give low values 0.99 | S. cerevisiae deletion strains, locus YNL248C, strain rpa49, hits give low values 1.04 | S. cerevisiae deletion strains, locus YNL250W, strain rad50, hits give low values 0.993 | S. cerevisiae deletion strains, locus YNL271C, strain bni1, hits give low values 0.986 | S. cerevisiae deletion strains, locus YNL298W, strain CLA4, hits give low values 0.984 | S. cerevisiae deletion strains, locus YNL307C, strain MCK1, hits give low values 0.989 | S. cerevisiae deletion strains, locus YNL322C, strain KRE1 (second series), hits give low values 1.02 | S. cerevisiae deletion strains, locus YNL322C, strain KRE1, hits give low values 1 | S. cerevisiae deletion strains, locus YNR049C, strain mso1, hits give low values 1.02 | S. cerevisiae deletion strains, locus YNR052C, strain pop2, hits give low values 0.996 | S. cerevisiae deletion strains, locus YOL006C, strain TOP1, hits give low values 0.951 | S. cerevisiae deletion strains, locus YOL012C, strain htz1 1.54 | S. cerevisiae deletion strains, locus YOL147C, strain pex11, hits give low values 0.989 | S. cerevisiae deletion strains, locus YOR001W, strain rrp6, hits give low values 1 | S. cerevisiae deletion strains, locus YOR061W, strain CKA2, hits give low values 0.995 | S. cerevisiae deletion strains, locus YOR069W, strain VPS5, hits give low values 0.985 | S. cerevisiae deletion strains, locus YOR070C, strain gyp1, hits give low values 1.03 | S. cerevisiae deletion strains, locus YOR080W, strain dia2, hits give low values 1.02 | S. cerevisiae deletion strains, locus YOR083W, strain WHI5, hits give low values 0.965 | S. cerevisiae deletion strains, locus YOR106W, strain vam3, hits give low values 1.01 | S. cerevisiae deletion strains, locus YOR136W, strain idh2, hits give low values 0.987 | S. cerevisiae deletion strains, locus YOR144C, strain elg1, hits give low values 0.994 | S. cerevisiae deletion strains, locus YOR184W, strain ser1, hits give low values 0.977 | S. cerevisiae deletion strains, locus YOR231W, strain MKK1, hits give low values 1.05 | S. cerevisiae deletion strains, locus YOR265W, strain rbl2, hits give low values 1.02 | S. cerevisiae deletion strains, locus YOR270C, strain vph1, hits give low values 1.05 | S. cerevisiae deletion strains, locus YOR290C, strain snf2, hits give low values 1.02 | S. cerevisiae deletion strains, locus YOR316C, strain cot1, hits give low values 0.995 | S. cerevisiae deletion strains, locus YPL051W, strain arl3, hits give low values 1 | S. cerevisiae deletion strains, locus YPL055C, strain LGE1, hits give low values 1.02 | S. cerevisiae deletion strains, locus YPL078C, strain atp4, hits give low values 1.01 | S. cerevisiae deletion strains, locus YPL106C, strain sse1, hits give low values 1.01 | S. cerevisiae deletion strains, locus YPL240C, strain hsp82, hits give low values 1.02 | S. cerevisiae deletion strains, locus YPL241C, strain CIN2, hits give low values 1 | S. cerevisiae deletion strains, locus YPL256C, strain CLN2, hits give low values 1.1 | S. cerevisiae deletion strains, locus YPR119W, strain clb2, hits give low values 0.994 | S. cerevisiae deletion strains, locus YPR141C, strain kar3, hits give low values 0.982 | S. cerevisiae deletion strains, locus YPR163C, strain tif3, hits give low values 0.991 | S. cerevisiae deletion strains, locus YPR167C, strain met16, hits give low values 0.995 | S. cerevisiae deletion strains, strain wtn01, hits give low values 0.953 | S. cerevisiae strains, strain wild type, hits give low values 1
